Measured values published in PubChem BioAssay (Tox21).
Results filed as inconclusive are left out. Active and inactive are the calls of the source. Calls come from the whole dose curve.

Assay: qHTS assay to identify small molecule agonists of the AP-1 signaling pathway - cell viability counter screen (AID 1159525); note: nearly all actives have a fitted effect of over 55% in size
Conditions: ME-180 (cervical carcinoma) AP-1-bla cells viability, ATP luminescence, 5 h; series mostly up to 76.8 µM
Text: National Center for Advancing Translational Sciences [NCATS]
NIH Chemical Genomics Center [NCGC]
U.S. Environmental Protection Agency [EPA]
National Institutes of Environmental Health Sciences [NIEHS]
National Toxicology Program [NTP]
U.S. Food and Drug Administration [FDA]
Activator protein-1 (AP-1), a transcription factor, plays an important role in tumor genesis by regulating genes involved in cell proliferation, differentiation, apoptosis, and angiogenesis. AP-1 activity is induced by a complex network of signaling pathways that involves extracellular signals, such as growth factors. The AP-1 protein complex formed from c-Fos and c-Jun binding to the AP-1 response element results in transcriptional activation of genes containing such elements within their promoter.
Low molecular weight molecules have been discovered and developed to modulate various components of these signaling pathways, for example, MAP kinase inhibitors. However, many points of pathway modulation remain untested due to the lack of chemical probes making this signaling locus of general interest.
Using a beta-lactamase reporter-gene under control of the AP-1 response element, a cell-based assay [CellSensor(TM) AP-1-bla ME-180 developed by Invitrogen Corp.] was used to measure EGF-induced signaling. The Tox21 10K library compounds were measured for their ability to positively modulate the action of EC50 EGF on reporter gene activity. Compounds were screened in a 15-pt titration series in 1536-well format. The cytotoxicity of the Tox21 compound library against this cell line was tested in parallel by measuring the intra cellular ATP content in the same wells.
Tox21 Assay Protocol Summary:
2500 cells/5uL in Opti-MEM medium containing 0.5% dialyzed FBS, 0.1 mM NEAA, 1 mM sodium pyruvate and 10 mM HEPES was dispensed into 1536-well black wall/clear bottom plates using a Multidrop dispenser and cells were cultured at 37 degrees Celsius overnight. Next day 23 nL of compounds dissolved in DMSO, positive controls or DMSO were delivered to each well using a pin tool. The plates were incubated at 37 degrees Celsius for 5 hours. 1 uL of LiveBLAzerTM B/G FRET substrate (Solution A+B+C+D) was added to each well using a Flying Reagent Dispenser. After incubated at room temperature for 2.5 hours the plates were measured on an EnVision plate reader at Excitation 405nm, Emission1=460nm and Emission 2=530nm. The %Activity was determined from the ratio of 460nm/530nm.
After the plates were read for Beta-Lactamase assay on Envision; 3 ul Cell Titer Glo (Promega) was added to measure the cytotoxicity and the plates were then incubated at RT in dark for 30 min. The luminescence was read on ViewLux (Perkin Elmer, Shelton, CT) using 6 sec exposure. ViewLux data was expressed as relative luminescence units.
For primary data analysis, raw plate reads for each titration point were first normalized relative to […] EGF control (100%) and DMSO only wells (basal, 0%).
For primary data analysis for viability assay, raw plate reads for each titration point were first normalized Tetra n-octyl ammonium bromide control (-100%) and DMSO (control, 100%).

SMILES	outcome	viability change, negative = cytotoxic
CCCCCCCCSCCO	inactive	
CC(C)C(OC(=O)c1ccccc1)C(C)(C)COC(=O)c1ccccc1 (stereo not given)	inactive	
CCCC1C(CC)=CC(CC)=CN1c1ccccc1 (stereo not given)	inactive	
CCCCCCCCCCCC(=O)[O][Sn]([CH2]CCC)([CH2]CCC)[O]C(=O)CCCCCCCCCCC	inactive	
CC(C)CCCCCCOC(=O)CCCCC(=O)OCCCCCCC(C)C	inactive	
CN(C(=O)C(Cl)Cl)c1ccc(OC(=O)c2ccco2)cc1	inactive	
CCCC(=O)O[C@]1(C(=O)COC(=O)CC)CC[C@H]2[C@@H]3CCC4=CC(=O)CC[C@]4(C)[C@H]3[C@@H](O)C[C@@]21C		-0.096% [at 15.8 µM] (inactive)
CC1(C)C2=CCCC(C)(C)[C@]23CC[C@H]1C3	inactive	
O=c1[nH]c2ccc(S(=O)CCN3CCC(Cc4ccc(F)cc4)CC3)cc2o1 (stereo not given)	inactive	
Nc1nc(Cl)nc2c1ncn2[C@@H]1O[C@H](CO)[C@@H](O)[C@@H]1F	inactive	
CC(=O)OCC(=O)[C@H]1CC[C@H]2[C@@H]3CCC4=CC(=O)CC[C@]4(C)[C@H]3CC[C@]12C	inactive	
NC(=O)N(O)[C@@H]1COc2cc(OCc3ccccc3)ccc21	inactive	
C1COCO1	inactive	
O=[N+]([O-])c1cccc(S(=O)(=O)NCCNS(=O)(=O)c2cccc([N+](=O)[O-])c2)c1	inactive	
CC(C)(C)CC(C)(C)c1ccc(OCCO)cc1	inactive	
CCCOCCOCCO	inactive	
Cc1nc2ccccn2c(=O)c1CCN1CCC(C(=O)c2ccc(F)cc2)CC1	inactive	
COCCOC(=O)C1=C(C)NC(C)=C(C(=O)OC/C=C/c2ccccc2)C1c1cccc([N+](=O)[O-])c1 (stereo not given)	inactive	
CSc1ccc(Oc2ccc(S(N)(=O)=O)cc2CN(C)C)cc1C	inactive	
CCNC(=O)N1CCN(CCCC(c2ccc(F)cc2)c2ccc(F)cc2)CC1	inactive	

SMILES	outcome	viability change, negative = cytotoxic
ON(Cc1ccccc1)Cc1ccccc1	inactive	
CN(C)CCOC1=Cc2ccccc2Sc2ccc(Cl)cc21	inactive	
CCC(C)(C)C1CCC(O)CC1 (stereo not given)	inactive	
CCc1nn(CCCN2CCN(c3cccc(Cl)c3)CC2)c(=O)n1CCOc1ccccc1	inactive	
CC(=O)Oc1ccc(C(=C2CCCCC2)c2ccc(OC(C)=O)cc2)cc1	inactive	
C=CC(=O)NCOCC(C)C	inactive	
CCCCCCCCCCCCCCC[C@H](O)[C@@H](N)CO	inactive	
CCCCC(=O)O[C@]1(C(=O)CO)CC[C@H]2[C@@H]3CCC4=CC(=O)CC[C@]4(C)[C@H]3[C@@H](O)C[C@@]21C	inactive	
NCC1CCCC(CN)C1 (stereo not given)	inactive	
CCc1cccc(N(C)C(N)=Nc2cccc3ccccc23)c1	inactive	
O=S1OCCO1	inactive	
CC1(C)C(=O)N(Br)C(=O)N1Cl	inactive	
O=C(O)C(Cc1cc(I)c(O)c(I)c1)c1ccccc1 (stereo not given)	inactive	
CCCCN(CCCC)C(=S)SSC(=S)N(CCCC)CCCC	inactive	
Oc1ccc(Nc2ccccc2)cc1	inactive	
CCCCCC=CCC=CCCCCCCCC(=O)OCC	inactive	
CNC(=O)N(c1ccccc1)c1ccccc1	inactive	
CCC1(C)CC(=O)NC1=O (stereo not given)	inactive	
CC#N	inactive	
c1cc[c]([Bi]([c]2ccccc2)[c]2ccccc2)cc1	inactive	
